Laboratory results as given in the supplement of paper PMC7366291.
Counter-ions that a name gives are not always drawn. ± gives the standard deviation or the standard deviation of the averaged measurements.

Legend:
Details in all cases: 25 µM; exposure: 24-48 hpf
[1] = system: Danio rerio Tg(wt1b:EGFP) embryo, pronephros; test: glomerular separation, fold change vs DMSO control; higher = glomeruli further apart (abnormal)
Summary of the method: (§1)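 In HEPES-buffered E3 with 0.003% PTU and 0.5% DMSO, dechorionated Tg(wt1b:EGFP) zebrafish embryos were exposed to 25 μM compound from 24 to 48 hpf at 28.5°C. Pronephroi were then imaged dorsally at 470 nm in 10 z-slices, in 96-well plates filled with agarose. On maximum projections, a Fiji macro turned 16 manually placed reference points into distances and angles, and values more than 2 SD from the feature mean were excluded. Features are fold changes relative to the mean of DMSO-treated embryos from the same day.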

[2] = system: Danio rerio Tg(wt1b:EGFP) embryo, pronephros; test: glomerular width (mean of left and right), fold change vs DMSO control; higher = wider glomerulus
Summary of the method: as §1

[3] = system: Danio rerio Tg(wt1b:EGFP) embryo, pronephros; test: fraction of imaged embryos annotated as normal kidney; higher = less nephrotoxic; extreme values may be limits of the assay
Summary of the method: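 Zebrafish embryos carrying Tg(wt1b:EGFP) were dechorionated and exposed to 25 μM compound (0.5% DMSO) between 24 and 48 hpf at 28.5°C. Their pronephroi were imaged by widefield fluorescence, and each embryo was classed by hand from maximum projections. The measure is the fraction of embryos per treatment falling in the normal-kidney category.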

[4] = system: Danio rerio Tg(wt1b:EGFP) embryo, pronephros; test: pronephric angle neck segment to proximal convoluted tubule (mean of left and right), fold change vs DMSO control; higher = larger pronephric angle
Summary of the method: as §1

Compound | glomerular separation [1] | glomerular width [2] | fraction of imaged embryos annotated as normal kidney [3] | pronephric angle neck segment [4]
CNCCC(Oc1ccc(C(F)(F)F)cc1)c1ccccc1 (stereo not given) [Fluoxetine hydrochloride] | 1.23 ± 0.69 | 0.903 ± 0.041 | 0.583 | 1.04 ± 0.054
CCN1CCCC(OC(=O)C(c2ccccc2)c2ccccc2)C1 (stereo not given) [Piperidolate hydrochloride] | 0.836 ± 0.28 | 0.997 ± 0.01 | 0.75 | 0.98 ± 0.016
CC(C)NCC(O)COc1ccc(CCOCC2CC2)cc1 (stereo not given) [Betaxolol hydrochloride] | 1.15 ± 0.6 | 1 ± 0.065 | 1 | 0.987 ± 0.025
CCOC(=O)C1=C(C)NC(C)=C(C(=O)OC)C1c1cccc(Cl)c1Cl (stereo not given) [Felodipine] | 5.36 ± 2.5 | 0.634 ± 0.029 | 0 | 1.44 ± 0.022
COc1ccc(Cl)cc1C(=O)NCCc1ccc(S(=O)(=O)NC(=O)NC2CCCCC2)cc1 [Glibenclamide] | 0.804 ± 0.39 | 1.05 ± 0.023 | 0.818 | 0.999 ± 0.047
CCN(CC)C(C)CN1c2ccccc2Sc2ccccc21 (stereo not given) [Ethopropazine hydrochloride] | 0.571 ± 0.084 | 1.03 ± 0.035 | 0.917 | 1 ± 0.029
N[C@@H](C(=O)N[C@@H]1C(=O)N2C(C(=O)O)=C(Cl)CC[C@H]12)c1ccccc1 [Loracarbef] | 1.06 ± 0.25 | 1.08 ± 0.011 | 0.917 | 0.999 ± 0.025
O=C(NCCO[N+](=O)[O-])c1cccnc1 [Nicorandil] | 1.05 ± 0.44 | 0.989 ± 0.083 | 0.917 | 0.9232 ± 0.008
CC[C@H]1OC(=O)C[C@@H](O)[C@H](C)[C@@H](O[C@@H]2O[C@H](C)[C@@H](O[C@H]3C[C@@](C)(O)[C@@H](O)[C@H](C)O3)[C@H](N(C)C)[C@H]2O)[C@@H](CC=O)C[C@@H](C)C(=O)/C=C/C(C)=C/[C@@H]1CO[C@@H]1O[C@H](C)[C@@H](O)[C@@H](OC)[C@H]1OC [Tylosin] | 0.911 ± 0.28 | 0.983 ± 0.0057 | 0.833 | 1.005 ± 0.0099
O=C(c1ccc(OCCN2CCCCC2)cc1)c1c(-c2ccc(O)cc2)sc2cc(O)ccc12 [Raloxifene hydrochloride] | 0.793 ± 0.18 | 0.98 ± 0.059 | 0.917 | 1.01 ± 0.025
N[C@@H]1CCCCN(c2c(F)cc3c(=O)c(C(=O)O)cn(C4CC4)c3c2Cl)C1 [Besifloxacin hydrochloride] | 0.997 ± 0.35 | 1.02 ± 0.033 | 0.833 | 1.02 ± 0.018
CC(=O)OCC(=O)[C@@]1(O)CC[C@H]2[C@@H]3CCC4=CC(=O)C=C[C@]4(C)[C@@]3(F)[C@@H](O)C[C@@]21C [Isoflupredone acetate] | 1.22 ± 0.63 | 1.21 ± 0.017 | 0.583 | 1.014 ± 0.0048
CC(C)(C)NC[C@H](O)COc1cccc2c1CCCC2=O [(-) -Levobunolol hydrochloride] | 0.705 ± 0.17 | 1.07 ± 0.0039 | 0.917 | 0.944 ± 0.052
Nc1cc(C(Cl)=C(Cl)Cl)c(S(N)(=O)=O)cc1S(N)(=O)=O [Clorsulon] | 0.798 ± 0.23 | 0.948 ± 0.062 | 0.917 | 0.935 ± 0.044
O=C(CCCN1CCC(O)(c2ccc(Cl)cc2)CC1)c1ccc(F)cc1 [Haloperidol] | 1.19 ± 0.53 | 0.918 ± 0.086 | 0.833 | 0.974 ± 0.046
COc1cc2nc(N(C)CCCNC(=O)C3CCCO3)nc(N)c2cc1OC (stereo not given) [Alfuzosin hydrochloride] | 1.23 ± 0.62 | 1.01 ± 0.02 | 0.818 | 0.953 ± 0.036
OCc1cc(C(O)CNCCCCCCOCCCCc2ccccc2)ccc1O (stereo not given) [Salmeterol] | 5.53 ± 1.4 | 0.665 ± 0.017 | 0 | 1.65 ± 0.087
CC(C)C(=O)c1c(C(C)C)nn2ccccc12 [Ibudilast] | 0.785 ± 0.21 | 0.92 ± 0.051 | 1 | 1.01 ± 0.036
O=C1c2cccc(O)c2C(=O)c2c(O)cccc21 [1,8-Dihydroxyanthraquinone] | 1.16 ± 0.45 | 1 ± 0.04 | 0.917 | 1.03 ± 0.036
C[C@]12CC[C@@H]3c4ccc(O)cc4CC[C@H]3[C@@H]1CC[C@@H]2O [Estradiol-17 beta] | 3.16 ± 1.2 | 0.812 ± 0.069 | 0.167 | 1.29 ± 0.22
O=c1[nH]c(=O)n(C2CCCO2)cc1F (stereo not given) [Tegafur] | 1.02 ± 0.41 | 1.05 ± 0.057 | 0.917 | 0.991 ± 0.041
NS(=O)(=O)c1cc2c(cc1Cl)N=C(CSCc1ccccc1)NS2(=O)=O [Benzthiazide] | 0.917 ± 0.25 | 0.919 ± 0.05 | 0.917 | 0.965 ± 0.028
COc1cnc(NS(=O)(=O)c2ccc(N)cc2)nc1 [Sulfameter] | 0.925 ± 0.34 | 1.01 ± 0.021 | 0.833 | 0.9915 ± 0.0018
CCN1CCC[C@H]1CNC(=O)c1c(OC)ccc(Br)c1OC [Remoxipride Hydrochloride] | 0.777 ± 0.38 | 1.02 ± 0.08 | 0.917 | 0.976 ± 0.032
CCN(CC)CCOC(=O)c1ccc(N)cc1 [Procaine hydrochloride] | 0.828 ± 0.2 | 1.057 ± 0.0024 | 0.667 | 1.081 ± 0.0098

Compound | glomerular separation [1] | glomerular width [2] | fraction of imaged embryos annotated as normal kidney [3] | pronephric angle neck segment [4]
NCc1ccccc1CC(=O)N[C@@H]1C(=O)N2C(C(=O)O)=C(CSc3nnnn3CC(=O)O)CS[C@H]12 [Ceforanide] | 1.15 ± 0.8 | 0.949 ± 0.091 | 0.833 | 1.08 ± 0.038
CCOC(=O)Nc1ccc2c(c1)N(C(=O)CCN1CCOCC1)c1ccccc1S2 [Moricizine hydrochloride] | 0.635 ± 0.18 | 1.04 ± 0.013 | 0.833 | 0.993 ± 0.055
N=C(N)NCCN1CCCCCCC1 [Guanethidine sulfate] | 0.862 ± 0.46 | 1.04 ± 0.04 | 0.917 | 0.958 ± 0.035
CC(C)c1c(C(=O)Nc2ccccc2)c(-c2ccccc2)c(-c2ccc(F)cc2)n1CC[C@@H](O)C[C@@H](O)CC(=O)O [Atorvastatin] | 3.42 ± 1.4 | 0.691 ± 0.032 | 0 | 1.65 ± 0.047
O=C(O)c1cccnc1 [Niacin] | 0.706 ± 0.25 | 1.04 ± 0.063 | 0.917 | 0.992 ± 0.032
CCCCOc1cc(C(=O)NCCN(CC)CC)c2ccccc2n1 [Dibucaine] | 1.35 ± 0.37 | 0.996 ± 0.044 | 0.917 | 1.007 ± 0.0089
Cc1ccc2c(c1)c1c3n2CCNC3CCC1 (stereo not given) [Pirlindole mesylate] | 0.876 ± 0.33 | 1.07 ± 0.036 | 0.833 | 0.95 ± 0.0043
CO[C@@]1(NC(=O)C2SC(=C(C(N)=O)C(=O)O)S2)C(=O)N2C(C(=O)O)=C(CSc3nnnn3C)CS[C@@H]21 (stereo not given in full) [Cefotetan] | 1.24 ± 0.33 | 0.972 ± 0.012 | 0.909 | 0.985 ± 0.06
C[N+]1(CCCCC[N+]2(C)CCCC2)CCCC1 [Pentolinium bitartrate] | 1.28 ± 0.5 | 1.0393 ± 0.0007 | 0.75 | 1.05 ± 0.052
CN1CCN(C2=Nc3ccccc3Oc3ccc(Cl)cc32)CC1 [Loxapine succinate] | 1.15 ± 0.43 | 0.974 ± 0.014 | 0.75 | 1.06 ± 0.013
CCCc1nc2c(C)cc(-c3nc4ccccc4n3C)cc2n1Cc1ccc(-c2ccccc2C(=O)O)cc1 [Telmisartan] | 1.22 ± 0.41 | 0.988 ± 0.024 | 0.75 | 1.16 ± 0.046
CC(C)NC[C@H](O)COc1cccc2ccccc12 [(S)-propranolol hydrochloride] | 0.888 ± 0.27 | 1.03 ± 0.017 | 0.75 | 0.9744 ± 0.0062
CC(Cc1cccc(C(F)(F)F)c1)NCCOC(=O)c1ccccc1 (stereo not given) [Benfluorex] | 0.843 ± 0.23 | 1 ± 0.03 | 0.917 | 1.04 ± 0.045
Cn1c(=O)c2nc[nH]c2n(C)c1=O [Theophylline monohydrate] | 0.92 ± 0.21 | 0.999 ± 0.047 | 1 | 1 ± 0.011
Cc1cnc(C(=O)NCCc2ccc(S(=O)(=O)NC(=O)NC3CCCCC3)cc2)cn1 [Glipizide] | 0.984 ± 0.34 | 1.056 ± 0.0043 | 0.833 | 0.944 ± 0.021
CC(C)(C)NCC(O)COc1cccc2c1CCC(=O)N2 (stereo not given) [Carteolol hydrochloride] | 1.21 ± 0.32 | 0.909 ± 0.034 | 0.917 | 1.01 ± 0.027
NC(=O)OCC(COC(N)=O)c1ccccc1 [Felbamate] | 0.918 ± 0.32 | 1.05 ± 0.031 | 0.833 | 1.01 ± 0.013
CCOc1ccc(NC(C)=O)cc1 [Phenacetin] | 1.14 ± 0.31 | 1.0834 ± 0.00038 | 0.667 | 0.946 ± 0.022
CC1(C)O[C@@H]2C[C@H]3[C@@H]4CCC5=CC(=O)C=C[C@]5(C)[C@H]4[C@@H](O)C[C@]3(C)[C@]2(C(=O)CO)O1 [Desonide] | 1.63 ± 0.49 | 1.33 ± 0.024 | 0.167 | 1.04 ± 0.13
CN1CCN(C(c2ccccc2)c2ccccc2)CC1 [Cyclizine hydrochloride] | 0.835 ± 0.14 | 0.9853 ± 0.0046 | 0.833 | 0.952 ± 0.018
NCCCCCC(=O)O [Aminocaproic acid] | 0.833 ± 0.35 | 0.961 ± 0.022 | 1 | 1.02 ± 0.055
COC(=O)N/N=C/c1c[n+]([O-])c2ccccc2[n+]1[O-] [Carbadox] | 1.17 ± 0.61 | 0.931 ± 0.063 | 0.833 | 1.13 ± 0.11
CCN(CC)CC(=O)Nc1c(C)cccc1C [Lidocaine hydrochloride] | 0.686 ± 0.29 | 1.04 ± 0.015 | 1 | 0.9342 ± 0.0069
CCN(CC)C(=O)c1ccc(O)c(OC)c1 [Ethamivan] | 1.08 ± 0.29 | 1.1 ± 0.019 | 0.818 | 1.019 ± 0.0025
COc1ccc(CC(C)NCC(O)c2ccc(O)c(NC=O)c2)cc1 (stereo not given) [Formoterol fumarate] | 0.928 ± 0.31 | 0.97 ± 0.051 | 0.917 | 1.05 ± 0.034
